# Like-named read-outs stand apart in the source and are kept apart here.
# Tests used:
# PIK3CG = settings: concentration: 1 μM, replicates: in singlicate; n = 1
# PIK4CB = tested on: T1, PIK4CB; settings: concentration: 1 μM, replicates: in singlicate; n = 1
# T1 construct: gene PI4KB
# PIKFYVE = settings: concentration: 1 μM, replicates: in singlicate; n = 1
# PIM1 = settings: concentration: 1 μM, replicates: in singlicate; n = 1
# PIM2 = settings: concentration: 1 μM, replicates: in singlicate; n = 1
# PIM3 = settings: concentration: 1 μM, replicates: in singlicate; n = 1
# PIP5K1A = settings: concentration: 1 μM, replicates: in singlicate; n = 1
# PIP5K1C = settings: concentration: 1 μM, replicates: in singlicate; n = 1
# PIP5K2B = settings: concentration: 1 μM, replicates: in singlicate; n = 1
# PIP5K2C = tested on: T2, PIP5K2C; settings: concentration: 1 μM, replicates: in singlicate; n = 1
# T2 construct: gene PIP4K2C
# PKAC-alpha = tested on: T3, PKAC-alpha; settings: concentration: 1 μM, replicates: in singlicate; n = 1
# T3 construct: gene PRKACA
# PKAC-beta = tested on: T4, PKAC-beta; settings: concentration: 1 μM, replicates: in singlicate; n = 1
# T4 construct: gene PRKACB
# PKMYT1 = settings: concentration: 1 μM, replicates: in singlicate; n = 1
# PKN1 = settings: concentration: 1 μM, replicates: in singlicate; n = 1
# PKN2 = settings: concentration: 1 μM, replicates: in singlicate; n = 1
# PLK1 = settings: n = 1
# PLK2 = settings: concentration: 1 μM, replicates: in singlicate; n = 1
# PLK3 = settings: concentration: 1 μM, replicates: in singlicate; n = 1
# PLK4 = settings: concentration: 1 μM, replicates: in singlicate; n = 1
# PRKCD = settings: concentration: 1 μM, replicates: in singlicate; n = 1
# [1] = concentration: 1 μM, replicates: in singlicate
# 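Further: KINOMEscan kinase panel screen.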
smiles,measurement,setting,value
COc1ccc(-c2cc3c(C)nc(N)nc3n([C@H]3CC[C@H](O)CC3)c2=O)cn1,%Inh,PIK3CG,100%
same,%Inh,PIK4CB,93.9%
same,%Inh,PIKFYVE,45%
same,%Inh,PIM1,5%
same,%Inh,PIM2,0%
same,%Inh,PIM3,6%
same,%Inh,PIP5K1A,2%
same,%Inh,PIP5K1C,0%
same,%Inh,PIP5K2B,2%
same,%Inh,PIP5K2C,38%
same,%Inh,PKAC-alpha,0%
same,%Inh,PKAC-beta,0%
same,%Inh,PKMYT1,32%
same,%Inh,PKN1,0%
same,%Inh,PKN2,10%
same,%Inh,PLK1; [1],0%
same,%Inh,PLK2,0%
same,%Inh,PLK3,0%
same,%Inh,PLK4,0%
same,%Inh,PRKCD,0%
COc1cc2ncn(-c3cc(OCc4ccncc4)c(C(N)=O)s3)c2cc1OC [GSK336313],%Inh,PIK3CG,12%
same,%Inh,PIK4CB,0%
same,%Inh,PIKFYVE,0%
same,%Inh,PIM1,0%
same,%Inh,PIM2,0%
same,%Inh,PIM3,0%
same,%Inh,PIP5K1A,0%
same,%Inh,PIP5K1C,30%
same,%Inh,PIP5K2B,22%
same,%Inh,PIP5K2C,0%
same,%Inh,PKAC-alpha,0%
same,%Inh,PKAC-beta,0%
same,%Inh,PKMYT1,0%
same,%Inh,PKN1,31%
same,%Inh,PKN2,0%
same,%Inh,PLK1; 1 µM,81%
same,%Inh,PLK2,96.6%
same,%Inh,PLK3,55%
same,%Inh,PLK4,7%
same,%Inh,PRKCD,0%
Nc1nc(N)c2nc(-c3ccccc3)[nH]c2n1 [SKF-12778],%Inh,PIK3CG,8%
same,%Inh,PIK4CB,19%
same,%Inh,PIKFYVE,12%
same,%Inh,PIM1,0%
same,%Inh,PIM2,5%
same,%Inh,PIM3,0%
same,%Inh,PIP5K1A,0%
same,%Inh,PIP5K1C,47%
same,%Inh,PIP5K2B,8%
same,%Inh,PIP5K2C,35%
same,%Inh,PKAC-alpha,7%
same,%Inh,PKAC-beta,9%
same,%Inh,PKMYT1,2%
same,%Inh,PKN1,43%
same,%Inh,PKN2,23%
same,%Inh,PLK1; [1],0%
same,%Inh,PLK2,0%
same,%Inh,PLK3,0%
same,%Inh,PLK4,0%
same,%Inh,PRKCD,11%
O=C(NCc1cccs1)c1cc(C(=O)c2c(Cl)cccc2Cl)c[nH]1 [GW823670],%Inh,PIK3CG,0%
same,%Inh,PIK4CB,0%
same,%Inh,PIKFYVE,0%
same,%Inh,PIM1,5%
same,%Inh,PIM2,0%
same,%Inh,PIM3,0%
same,%Inh,PIP5K1A,34%
same,%Inh,PIP5K1C,0%
same,%Inh,PIP5K2B,4%
same,%Inh,PIP5K2C,0%
same,%Inh,PKAC-alpha,6%
same,%Inh,PKAC-beta,3%
same,%Inh,PKMYT1,0%
same,%Inh,PKN1,0%
same,%Inh,PKN2,0%
same,%Inh,PLK1; [1],0%
same,%Inh,PLK2,0%
same,%Inh,PLK3,0%
same,%Inh,PLK4,0%
same,%Inh,PRKCD,0%
Cl.NS(=O)(=O)c1cccc(Nc2cc(-c3ccc(F)cc3)n[nH]2)c1 [GW824645],%Inh,PIK3CG,0%
same,%Inh,PIK4CB,26%
same,%Inh,PIKFYVE,0%
same,%Inh,PIM1,0%
same,%Inh,PIM2,8%
same,%Inh,PIM3,0%
same,%Inh,PIP5K1A,3%
same,%Inh,PIP5K1C,59%
same,%Inh,PIP5K2B,0%
same,%Inh,PIP5K2C,0%
same,%Inh,PKAC-alpha,7%
same,%Inh,PKAC-beta,0%
same,%Inh,PKMYT1,0%
same,%Inh,PKN1,0%
same,%Inh,PKN2,0%
same,%Inh,PLK1; [1],0%
same,%Inh,PLK2,20%
same,%Inh,PLK3,23%
same,%Inh,PLK4,10%
same,%Inh,PRKCD,5%
CCC(=O)c1c(-c2ccccc2)c2cc(Cl)ccc2c(=O)n1Cc1cc(S(C)(=O)=O)n(CC(N)=O)n1,%Inh,PIK3CG,0%
same,%Inh,PIK4CB,0%
same,%Inh,PIKFYVE,17%
same,%Inh,PIM1,18%
same,%Inh,PIM2,2%
same,%Inh,PIM3,9%
same,%Inh,PIP5K1A,0%
same,%Inh,PIP5K1C,33%
same,%Inh,PIP5K2B,8%
same,%Inh,PIP5K2C,19%
same,%Inh,PKAC-alpha,0%
same,%Inh,PKAC-beta,0%
same,%Inh,PKMYT1,0%
same,%Inh,PKN1,1%
same,%Inh,PKN2,8%
same,%Inh,PLK1; [1],0%
same,%Inh,PLK2,0%
same,%Inh,PLK3,0%
same,%Inh,PLK4,0%
same,%Inh,PRKCD,6%
CCC(=O)c1c(-c2ccccc2)c2cc(Cl)ccc2c(=O)n1Cc1cc(C(=O)NC2CC2)n(C)n1,%Inh,PIK3CG,0%
same,%Inh,PIK4CB,0%
same,%Inh,PIKFYVE,25%
same,%Inh,PIM1,0%
same,%Inh,PIM2,0%
same,%Inh,PIM3,11%
same,%Inh,PIP5K1A,0%
same,%Inh,PIP5K1C,0%
same,%Inh,PIP5K2B,32%
same,%Inh,PIP5K2C,12%
same,%Inh,PKAC-alpha,0%
same,%Inh,PKAC-beta,0%
same,%Inh,PKMYT1,5%
same,%Inh,PKN1,0%
same,%Inh,PKN2,0%
same,%Inh,PLK1; [1],0%
same,%Inh,PLK2,2%
same,%Inh,PLK3,7%
same,%Inh,PLK4,10%
same,%Inh,PRKCD,8%
COc1ccc(-n2cnc3c(N)ncnc32)cc1 [SKF-97236],%Inh,PIK3CG,51%
same,%Inh,PIK4CB,23%
same,%Inh,PIKFYVE,0%
same,%Inh,PIM1,19%
same,%Inh,PIM2,0%
same,%Inh,PIM3,0%
same,%Inh,PIP5K1A,0%
same,%Inh,PIP5K1C,33%
same,%Inh,PIP5K2B,6%
same,%Inh,PIP5K2C,6%
same,%Inh,PKAC-alpha,0%
same,%Inh,PKAC-beta,19%
same,%Inh,PKMYT1,17%
same,%Inh,PKN1,46%
same,%Inh,PKN2,0%
same,%Inh,PLK1; [1],18%
same,%Inh,PLK2,3%
same,%Inh,PLK3,2%
same,%Inh,PLK4,1%
same,%Inh,PRKCD,9%
COc1cccc(C2=C(Nc3cccc(C(=O)O)c3)C(=O)NC2=O)c1 [SB-390770],%Inh,PIK3CG,5%
same,%Inh,PIK4CB,0%
same,%Inh,PIKFYVE,0%
same,%Inh,PIM1,0%
same,%Inh,PIM2,0%
same,%Inh,PIM3,0%
same,%Inh,PIP5K1A,5%
same,%Inh,PIP5K1C,56%
same,%Inh,PIP5K2B,4%
same,%Inh,PIP5K2C,23%
same,%Inh,PKAC-alpha,0%
same,%Inh,PKAC-beta,0%
same,%Inh,PKMYT1,11%
same,%Inh,PKN1,22%
same,%Inh,PKN2,0%
same,%Inh,PLK1; [1],6%
same,%Inh,PLK2,0%
same,%Inh,PLK3,0%
same,%Inh,PLK4,10%
same,%Inh,PRKCD,29%
O=C1NC(=O)C(c2ccccc2)=C1Nc1cccc(O)c1 [SB-390534],%Inh,PIK3CG,5%
same,%Inh,PIK4CB,22%
same,%Inh,PIKFYVE,0%
same,%Inh,PIM1,0%
same,%Inh,PIM2,0%
same,%Inh,PIM3,0%
same,%Inh,PIP5K1A,5%
same,%Inh,PIP5K1C,0%
same,%Inh,PIP5K2B,13%
same,%Inh,PIP5K2C,0%
same,%Inh,PKAC-alpha,0%
same,%Inh,PKAC-beta,5%
same,%Inh,PKMYT1,0%
same,%Inh,PKN1,0%
same,%Inh,PKN2,21%
same,%Inh,PLK1; [1],0%
same,%Inh,PLK2,20%
same,%Inh,PLK3,27%
same,%Inh,PLK4,11%
same,%Inh,PRKCD,5%
CCS(=O)(=O)c1ccc(OC)c(Nc2ncc(-c3ccc(F)cc3)o2)c1.Cl [GW591947],%Inh,PIK3CG,0%
same,%Inh,PIK4CB,0%
same,%Inh,PIKFYVE,0%
same,%Inh,PIM1,0%
same,%Inh,PIM2,0%
same,%Inh,PIM3,0%
same,%Inh,PIP5K1A,0%
same,%Inh,PIP5K1C,23%
same,%Inh,PIP5K2B,3%
same,%Inh,PIP5K2C,2%
same,%Inh,PKAC-alpha,0%
same,%Inh,PKAC-beta,14%
same,%Inh,PKMYT1,7%
same,%Inh,PKN1,0%
same,%Inh,PKN2,15%
same,%Inh,PLK1; [1],0%
same,%Inh,PLK2,0%
same,%Inh,PLK3,0%
same,%Inh,PLK4,0%
same,%Inh,PRKCD,2%
Cc1nn2c(=O)cc(N3CCOCC3)nc2n1Cc1cccc(Cl)c1Cl [GSK2342769],%Inh,PIK3CG,69%
same,%Inh,PIK4CB,0%
same,%Inh,PIKFYVE,62%
same,%Inh,PIM1,0%
same,%Inh,PIM2,0%
same,%Inh,PIM3,0%
same,%Inh,PIP5K1A,0%
same,%Inh,PIP5K1C,12%
same,%Inh,PIP5K2B,5%
same,%Inh,PIP5K2C,1%
same,%Inh,PKAC-alpha,7%
same,%Inh,PKAC-beta,7%
same,%Inh,PKMYT1,1%
same,%Inh,PKN1,36%
same,%Inh,PKN2,0%
same,%Inh,PLK1; [1],5%
same,%Inh,PLK2,0%
same,%Inh,PLK3,0%
same,%Inh,PLK4,0%
same,%Inh,PRKCD,0%
COC(=O)c1c(-c2ccccc2)c2cc(C)ccc2c(=O)n1Cc1ccccc1,%Inh,PIK3CG,0%
same,%Inh,PIK4CB,0%
same,%Inh,PIKFYVE,0%
same,%Inh,PIM1,2%
same,%Inh,PIM2,0%
same,%Inh,PIM3,0%
same,%Inh,PIP5K1A,13%
same,%Inh,PIP5K1C,20%
same,%Inh,PIP5K2B,5%
same,%Inh,PIP5K2C,1%
same,%Inh,PKAC-alpha,0%
same,%Inh,PKAC-beta,0%
same,%Inh,PKMYT1,13%
same,%Inh,PKN1,0%
same,%Inh,PKN2,0%
same,%Inh,PLK1; [1],0%
same,%Inh,PLK2,0%
same,%Inh,PLK3,0%
same,%Inh,PLK4,0%
same,%Inh,PRKCD,3%
Nc1ncnc2c1ncn2-c1ccc(Cl)cc1 [AH2635],%Inh,PIK3CG,47%
same,%Inh,PIK4CB,0%
same,%Inh,PIKFYVE,0%
same,%Inh,PIM1,0%
same,%Inh,PIM2,0%
same,%Inh,PIM3,0%
same,%Inh,PIP5K1A,17%
same,%Inh,PIP5K1C,57%
same,%Inh,PIP5K2B,10%
same,%Inh,PIP5K2C,23%
same,%Inh,PKAC-alpha,0%
same,%Inh,PKAC-beta,0%
same,%Inh,PKMYT1,0%
same,%Inh,PKN1,0%
same,%Inh,PKN2,0%
same,%Inh,PLK1; [1],0%
same,%Inh,PLK2,0%
same,%Inh,PLK3,0%
same,%Inh,PLK4,0%
same,%Inh,PRKCD,3%
Fc1cccc(CSc2nnc(-c3ccc4c(c3)CCO4)o2)c1,%Inh,PIK3CG,10%
same,%Inh,PIK4CB,2%
same,%Inh,PIKFYVE,7%
same,%Inh,PIM1,13%
same,%Inh,PIM2,18%
same,%Inh,PIM3,9%
same,%Inh,PIP5K1A,13%
same,%Inh,PIP5K1C,5%
same,%Inh,PIP5K2B,34%
same,%Inh,PIP5K2C,0%
same,%Inh,PKAC-alpha,29%
same,%Inh,PKAC-beta,0%
same,%Inh,PKMYT1,24%
same,%Inh,PKN1,0%
same,%Inh,PKN2,0%
same,%Inh,PLK1; [1],0%
same,%Inh,PLK2,6%
same,%Inh,PLK3,11%
same,%Inh,PLK4,21%
same,%Inh,PRKCD,7%
